Assay [1] is described as follows: antimalarial activity against Dd2 strain (AID 2302;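 active means growth inhibition above 50% at the single 2 µM test dose, taken to imply half-maximal potency below 2 µM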;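 further: 0% = DMSO untreated growth and 100% = chloroquine plus artemisinin killed control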). To be noted: P. falciparum Dd2 in RBCs, LDH growth readout, 72 h; at 2 µM; hits give high values.
Assay [2] has as its target L-lactate dehydrogenase (Plasmodium falciparum (isolate CDC / Honduras)) (UniProt Q27743). In words: PfLDH activity inhibition – cell lysate, 3D7 strain, counter-screen for P. falciparum growth inhibition project (AID 2304).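 Further: 0% = vehicle and 100% = reference inhibitor.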 Conditions: P. falciparum 3D7 crude extract, LDH APAD/NBT absorbance; at 2 µM; hits give high values. (In general: The purpose of a counterscreen is to sort out artefacts and off-target activity.)

Assay [3] in a line: inhibition of 3D7 malaria parasite growth – strain 3D7 (AID 2306).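 Further: 0% = DMSO wells and 100% = chloroquine plus artemisinin control wells.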 Conditions: P. falciparum 3D7 erythrocytic growth, LDH absorbance, 72 h; at 2 µM; hits give high values.
Assay [4] has as its target Calcium-dependent protein kinase 1 (Plasmodium falciparum (isolate 3D7)) (UniProt P62344). In words: PfCDPK1 kinase inhibitors, biochemical, TCAMS library (AID 1159585; cut-off not given, nearly all actives have IC50 up to about 0.98 µM;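 further: inhibitors leave more ATP so luminescence rises with inhibition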). To be noted: recombinant PfCDPK1, Kinase-Glo ATP depletion luminescence. A general note: Kinase-Glo reads ATP consumption through a luciferase reaction.
For assay [5], the target named is Plasmodium falciparum protein kinase 6 (PK6, PF3D7_1337100) (UniProt Q8IDW1). In words: PfPK6 kinase inhibitors, biochemical, TCAMS library (AID 1159586). To be noted: recombinant PfPK6, Kinase-Glo ATP depletion luminescence.
Plasmodium falciparum protein kinase 6 (PK6, PF3D7_1337100), sequence (Q8IDW1 1-305): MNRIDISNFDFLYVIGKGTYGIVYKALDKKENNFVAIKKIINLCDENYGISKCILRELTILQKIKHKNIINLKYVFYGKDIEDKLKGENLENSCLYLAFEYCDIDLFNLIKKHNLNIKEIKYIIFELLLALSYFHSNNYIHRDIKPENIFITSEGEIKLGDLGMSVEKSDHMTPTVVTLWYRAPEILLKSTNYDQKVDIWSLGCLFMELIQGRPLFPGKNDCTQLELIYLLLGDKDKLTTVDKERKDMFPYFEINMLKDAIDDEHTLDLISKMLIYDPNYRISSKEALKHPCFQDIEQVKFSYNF
Assay [6] deals with Protein kinase 7 (PK7), Plasmodium falciparum 3D7 (PF3D7_0213400) (UniProt Q7YTF7). In words: inhibition of Plasmodium PK7 catalytic activity – biochemical, TCAMS antimalarial set, Kinase-Glo luminescence (AID 1159587). Conditions: recombinant PfPK7, Kinase-Glo ATP depletion luminescence.
Protein kinase 7 (PK7), Plasmodium falciparum 3D7 (PF3D7_0213400), sequence (Q7YTF7 1-343): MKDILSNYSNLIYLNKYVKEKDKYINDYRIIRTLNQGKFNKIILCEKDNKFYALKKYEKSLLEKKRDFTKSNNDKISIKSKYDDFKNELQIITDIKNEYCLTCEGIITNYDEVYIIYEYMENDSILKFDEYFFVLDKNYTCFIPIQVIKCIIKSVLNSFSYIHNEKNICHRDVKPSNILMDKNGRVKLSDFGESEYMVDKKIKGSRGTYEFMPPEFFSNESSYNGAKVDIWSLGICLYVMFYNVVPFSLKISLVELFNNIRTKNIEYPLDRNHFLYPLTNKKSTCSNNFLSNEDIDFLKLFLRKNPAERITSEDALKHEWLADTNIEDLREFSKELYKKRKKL
Assay [7] deals with Calcium-dependent protein kinase 4 (Plasmodium falciparum (isolate 3D7)) (UniProt Q8IBS5). In words: PfCDPK4 kinase inhibitors, biochemical, TCAMS library (AID 1159588; cut-off not given, nearly all actives have IC50 up to about 0.91 µM). Conditions: recombinant PfCDPK4, Kinase-Glo ATP depletion luminescence.
Calcium-dependent protein kinase 4 (Plasmodium falciparum (isolate 3D7)), sequence (Q8IBS5 whole entry, looked up): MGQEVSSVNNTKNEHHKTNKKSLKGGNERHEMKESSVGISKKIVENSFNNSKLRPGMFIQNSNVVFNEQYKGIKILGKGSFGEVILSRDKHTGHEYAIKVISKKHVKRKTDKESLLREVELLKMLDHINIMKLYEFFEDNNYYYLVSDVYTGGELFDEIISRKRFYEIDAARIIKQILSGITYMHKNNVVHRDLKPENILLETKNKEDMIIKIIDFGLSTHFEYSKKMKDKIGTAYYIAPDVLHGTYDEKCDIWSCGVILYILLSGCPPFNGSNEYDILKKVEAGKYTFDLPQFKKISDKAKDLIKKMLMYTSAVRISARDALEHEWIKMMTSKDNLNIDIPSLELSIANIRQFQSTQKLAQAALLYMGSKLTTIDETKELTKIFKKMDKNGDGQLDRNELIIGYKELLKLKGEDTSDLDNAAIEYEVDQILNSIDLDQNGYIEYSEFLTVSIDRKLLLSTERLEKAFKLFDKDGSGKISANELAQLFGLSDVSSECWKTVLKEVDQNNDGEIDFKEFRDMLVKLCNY

A number with no mark means an inactive call. For part of these data: Entries with a potency or affinity are not part of this list. Activity calls are given as the source filed them. Unless noted, how the calls were made is not given here.

Usually inhibition stands for the drop in the measured response relative to a control, in per cent.

Calcium-dependent protein kinase 1 (Plasmodium falciparum (isolate 3D7)), sequence (P62344 whole entry, looked up): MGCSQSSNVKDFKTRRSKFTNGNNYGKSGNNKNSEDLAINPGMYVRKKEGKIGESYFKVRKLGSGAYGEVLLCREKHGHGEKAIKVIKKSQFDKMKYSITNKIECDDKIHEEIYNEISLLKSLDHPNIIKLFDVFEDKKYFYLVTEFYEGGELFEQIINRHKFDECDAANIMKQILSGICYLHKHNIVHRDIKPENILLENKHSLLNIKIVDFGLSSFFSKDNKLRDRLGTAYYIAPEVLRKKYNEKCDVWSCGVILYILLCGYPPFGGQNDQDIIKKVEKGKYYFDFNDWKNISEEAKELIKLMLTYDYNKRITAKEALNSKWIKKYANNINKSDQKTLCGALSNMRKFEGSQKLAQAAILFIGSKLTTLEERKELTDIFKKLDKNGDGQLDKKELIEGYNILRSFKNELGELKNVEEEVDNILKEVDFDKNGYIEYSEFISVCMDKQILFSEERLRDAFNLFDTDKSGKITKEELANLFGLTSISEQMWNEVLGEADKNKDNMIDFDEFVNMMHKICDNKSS
L-lactate dehydrogenase (Plasmodium falciparum (isolate CDC / Honduras)), sequence (Q27743 whole entry, looked up): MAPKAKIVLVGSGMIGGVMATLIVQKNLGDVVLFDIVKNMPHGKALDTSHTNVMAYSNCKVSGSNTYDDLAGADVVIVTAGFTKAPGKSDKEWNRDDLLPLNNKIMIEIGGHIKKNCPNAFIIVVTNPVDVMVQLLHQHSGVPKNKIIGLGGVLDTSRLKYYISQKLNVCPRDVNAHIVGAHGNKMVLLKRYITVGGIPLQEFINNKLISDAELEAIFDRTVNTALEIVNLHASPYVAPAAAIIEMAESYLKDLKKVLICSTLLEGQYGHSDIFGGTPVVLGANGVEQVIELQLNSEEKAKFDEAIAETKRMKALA

As for `COc1ccc(C2c3ccccc3-c3nc(N)nc(N)c3C2C)cc1` (configuration not stated), the results for the growth inhibition in assay [1] and in assay [3] were 0% and 97% (active), respectively. In addition, the inhibition in assay [2] was 3%. Moreover, the result in assay [4], in assay [5], in assay [6] and in assay [7] was inactive.

Take `COc1ccc2c(c1CCNCCCCNCCc1c(OC)ccc3c1CCCC3)CCCC2`: the values for the growth inhibition in assay [1] and in assay [3] were 25% and 101% (active), respectively. The inhibition in assay [2] is 7%. In addition, the result in assay [4], in assay [5], in assay [6] and in assay [7] was inactive.

On to `CCCc1cc(Cc2cnc(N)nc2N)cc2c1OC(C)(C)C2`, for which the growth inhibition in assay [1] is 3%; in assay [3], 89% (active). For the same compound, the inhibition in assay [2] is -1%. The result in assay [4], in assay [5], in assay [6] and in assay [7] was inactive.

Take `COc1cc(Cc2cnc(N)nc2N)cc(OCCCS(=O)(=O)O)c1OC`: the growth inhibition in assay [1] is -6%; in assay [3] it was 88% (active). In addition, the inhibition in assay [2] was 1%. The result in assay [4], in assay [5], in assay [6] and in assay [7] was inactive.

As for `Nc1nc(N)c2c(ccc3c2cnn3Cc2cccnc2)n1`, the growth inhibition in assay [1] is 96% (active); in assay [3], 95% (active). In addition, in assay [2], the inhibition was 0%. In addition, the outcome in assay [4], in assay [5], in assay [6] and in assay [7] was inactive.

In the case of `COc1ccc(Cc2cnc(N)nc2N)cc1OCCCOc1ccccc1`, the growth inhibition is 4% in assay [1] and 91% (active) in assay [3]. Moreover, the inhibition in assay [2] is 6%. For the same compound, the outcome in assay [4], in assay [5], in assay [6] and in assay [7] was inactive.

Take `CCCc1ccc(Cc2cnc3nc(N)nc(N)c3c2C)cc1`: the growth inhibition in assay [1] is -3%; in assay [3], 98% (active). In addition, the inhibition in assay [2] is 4%. In addition, the result in assay [4], in assay [5], in assay [6] and in assay [7] was inactive.

For `CC(C)Cn1ccc2c3c(N)nc(N)nc3ccc21`, the growth inhibition in assay [1] and in assay [3] was 96% (active) in each case. The inhibition in assay [2] is 1%. Moreover, the outcome in assay [4], in assay [5], in assay [6] and in assay [7] was inactive.

With `CCOc1cc2ncnc(Nc3ccc(OCc4ccccc4OC)c(OC)c3)c2cc1OCC`, the growth inhibition was 52% (active) in assay [1] and 97% (active) in assay [3]. Also, the inhibition in assay [2] is -5%. In addition, the outcome in assay [4], in assay [5], in assay [6] and in assay [7] was inactive.

As to `Cc1cc(=O)c(-c2ccc(OCc3ccc(Cl)cc3)cc2)c(C)[nH]1`, the figures for the growth inhibition in assay [1] and in assay [3] were 76% (active) and 93% (active), respectively. Besides, the inhibition in assay [2] was -1%. For the same compound, the outcome in assay [4], in assay [5], in assay [6] and in assay [7] was inactive.

`NC(N)=NC(=O)Nc1ccc(Cl)c(C(F)(F)F)c1`: the growth inhibition in assay [1] is 13%; in assay [3] it was 100% (active). In assay [2], the inhibition was 3%. Further, the result in assay [4], in assay [5], in assay [6] and in assay [7] was inactive.

Consider `Cc1[nH]c(C)c(-c2ccc(Oc3cccc(C(F)(F)F)c3)cc2)c(=O)c1Br`, for which the growth inhibition in assay [1] is 97% (active); in assay [3], 99% (active). Moreover, the inhibition in assay [2] is 4%. Further, the outcome in assay [4], in assay [5], in assay [6] and in assay [7] was inactive.

On to `CC1CCN(Cc2c(O)ccc3c(CN4CCC(C)CC4)c(O)ccc23)CC1`, for which the growth inhibition is 86% (active) in assay [1] and 102% (active) in assay [3]. Moreover, the inhibition in assay [2] was -3%. In addition, the outcome in assay [4], in assay [5], in assay [6] and in assay [7] was inactive.

As to `Cc1[nH]c(C)c(-c2ccc(-c3ccc(F)cc3)cc2)c(=O)c1Cl`, the growth inhibition in assay [1] and in assay [3] was 96% (active) each time. The inhibition in assay [2] is -2%. In addition, the outcome in assay [4], in assay [5], in assay [6] and in assay [7] was inactive.

With `Nc1nc(N)c(-c2ccccc2)c(=O)[nH]1`, the growth inhibition in assay [1] was -5%; in assay [3], 83% (active). In addition, the inhibition in assay [2] was 0%. Moreover, the outcome in assay [4], in assay [5], in assay [6] and in assay [7] was inactive.

In the case of `Nc1nc(N)c2c(n1)CCc1cc(Br)ccc1-2`, the growth inhibition in assay [1] is 4%; in assay [3], 87% (active). Moreover, in assay [2], the inhibition is 6%. Further, the outcome in assay [4], in assay [5], in assay [6] and in assay [7] was inactive.

With `CCN(C)C(=O)n1ncc2c3c(N)nc(N)nc3ccc21`, the growth inhibition in assay [1] is 0%; in assay [3], 95% (active). Further, in assay [2], the inhibition was 6%. The result in assay [4], in assay [5], in assay [6] and in assay [7] was inactive.

`CCCCCCOc1ccc2ccccc2c1CNCCCCCCNCc1c(OCCCCCC)ccc2ccccc12`: the growth inhibition is 55% (active) in assay [1] and 85% (active) in assay [3]. Besides, in assay [2], the inhibition is 6%. The outcome in assay [4], in assay [5], in assay [6] and in assay [7] was inactive.

For `Nc1nc(N)c2c(ccc3nn(Cc4ccccc4)cc32)n1`, the growth inhibition in assay [1] was 88% (active); in assay [3] it was 97% (active). Moreover, the inhibition in assay [2] was 0%. For the same compound, the outcome in assay [4], in assay [5], in assay [6] and in assay [7] was inactive.

Regarding `CCN(CC)CCCC(C)Nc1ccnc2cc(C#N)ccc12` (configuration not stated), the growth inhibition is 80% (active) in assay [1] and 100% (active) in assay [3]. For the same compound, in assay [2], the inhibition was -1%. For the same compound, the outcome in assay [4], in assay [5], in assay [6] and in assay [7] was inactive.

For the compound `COc1ccc(Cc2c(Cl)nc3nc(N)nc(N)c3c2C)c(OC)c1OC`, the growth inhibition is -3% in assay [1] and 98% (active) in assay [3]. The inhibition in assay [2] is -2%. The result in assay [4], in assay [5], in assay [6] and in assay [7] was inactive.

As to `O=c1c2ccc(Sc3ccccn3)cc2n(-c2ccccc2)c2cc(Sc3ccccn3)ccc12`, the growth inhibition was 70% (active) in assay [1] and 89% (active) in assay [3]. Moreover, the inhibition in assay [2] is -3%. The outcome in assay [4], in assay [5], in assay [6] and in assay [7] was inactive.

Regarding `CCc1cc(COc2ccc(CNCCC(C)C)cc2I)c(OCc2ccccc2)c(COc2ccc(CNCCC(C)C)cc2I)c1`, the growth inhibition in assay [1] was 15%; in assay [3] it was 89% (active). The inhibition in assay [2] was 0%. Further, the outcome in assay [4], in assay [5], in assay [6] and in assay [7] was inactive.

On to `COc1cc(Cc2cnc(N)nc2N)cc(OCCCCC#N)c1OC`, for which the growth inhibition in assay [1] is -1%; in assay [3], 86% (active). In addition, the inhibition in assay [2] is 8%. For the same compound, the result in assay [4], in assay [5], in assay [6] and in assay [7] was inactive.

In the case of `COc1cc(CCNC(=O)Cc2ccc3ccccc3c2)ccc1OCc1ccccc1`, the growth inhibition in assay [1] was 61% (active); in assay [3], 93% (active). The inhibition in assay [2] is 2%. For the same compound, the outcome in assay [4], in assay [5], in assay [6] and in assay [7] was inactive.

With `Nc1nc(Cc2ccc(Cl)cc2)nc(Cc2ccc(Cl)cc2)n1`, the figures for the growth inhibition in assay [1] and in assay [3] were -2% and 85% (active), respectively. Moreover, the inhibition in assay [2] is 2%. In addition, the result in assay [4], in assay [5], in assay [6] and in assay [7] was inactive.

For `Cc1[nH]c(C)c(-c2ccc(Cl)cc2)c(=O)c1I`, the figures for the growth inhibition in assay [1] and in assay [3] were 96% (active) and 93% (active), respectively. In assay [2], the inhibition is -5%. Further, the result in assay [4], in assay [5], in assay [6] and in assay [7] was inactive.

For `Nc1nc(N)c2c(ccc3c2ccn3Cc2ccc3c(c2)OCO3)n1`, the growth inhibition in assay [1] is 95% (active); in assay [3] it was 100% (active). Moreover, the inhibition in assay [2] was -3%. For the same compound, the outcome in assay [4], in assay [5], in assay [6] and in assay [7] was inactive.

As to `Cc1[nH]c(C)c(-c2ccc(Oc3ccc(Cl)c(Cl)c3)cc2)c(=O)c1Br`, the growth inhibition in assay [1] is 96% (active); in assay [3], 97% (active). Besides, in assay [2], the inhibition is -1%. The result in assay [4], in assay [5], in assay [6] and in assay [7] was inactive.

Regarding `Cc1[nH]c(C)c(-c2cccc(Oc3ccc(Cl)cc3)c2)c(=O)c1Br`, the growth inhibition is 97% (active) in assay [1] and 96% (active) in assay [3]. In addition, in assay [2], the inhibition was 4%. Also, the result in assay [4], in assay [5], in assay [6] and in assay [7] was inactive.

`CC(=O)Oc1c(Br)c(C)nc(C)c1-c1ccc(Oc2ccc(OC(F)(F)F)cc2)cc1`: the growth inhibition in assay [1] was 97% (active); in assay [3], 98% (active). Also, the inhibition in assay [2] was -4%. In addition, the outcome in assay [4], in assay [5], in assay [6] and in assay [7] was inactive.

With `Cc1[nH]c(C)c(-c2ccc(S(=O)(=O)c3ccc(Cl)cc3)cc2)c(=O)c1Br`, the growth inhibition in assay [1] and in assay [3] was 97% (active) in each case. Moreover, the inhibition in assay [2] is 5%. Further, the result in assay [4], in assay [5], in assay [6] and in assay [7] was inactive.

Regarding `CC(C)(C)c1ccc(Cc2cccc3nc(N)nc(N)c23)cc1`, the figures for the growth inhibition in assay [1] and in assay [3] were 51% (active) and 100% (active), respectively. In assay [2], the inhibition was 4%. Besides, the result in assay [4], in assay [5], in assay [6] and in assay [7] was inactive.

As for `Cc1[nH]c(C)c(-c2ccc(Oc3ccc(Cl)c(Cl)c3)cc2)c(=O)c1Cl`, the growth inhibition in assay [1] was 97% (active); in assay [3], 100% (active). Also, the inhibition in assay [2] is -1%. The result in assay [4], in assay [5], in assay [6] and in assay [7] was inactive.

Take `CC(C)Oc1ccc2ccccc2c1CNCCCCCCNCc1c(OC(C)C)ccc2ccccc12`: the growth inhibition in assay [1] was 90% (active); in assay [3] it was 99% (active). Moreover, the inhibition in assay [2] was -7%. For the same compound, the outcome in assay [4], in assay [5], in assay [6] and in assay [7] was inactive.

`COc1cc(Cc2cnc(N)nc2N)cc(OCCCC#N)c1OC`: the growth inhibition in assay [1] is -1%; in assay [3], 86% (active). Further, the inhibition in assay [2] was -3%. The outcome in assay [4], in assay [5], in assay [6] and in assay [7] was inactive.

The record behind these values is PubChem BioAssay.
